Assay results taken from PubChem BioAssay (EPA / NIEHS).
Records with an inconclusive call do not appear. Active and inactive are the calls of the source. The calls were made as follows: active = hit-call score of the fitted dose curve at least 0.9, where 1 is the maximum; inconclusive = response in the unintended direction; inactive = score below 0.9.

How the values were obtained:
[1] = target: Cellular tumor antigen p53 (Homo sapiens) (UniProt P04637); experiment: TOX21_p53_BLA_p2_ratio: Tox21 HCT-116 p53 Agonism Beta-lactamase Assay, Ratio, Phase 2 (AID 2283592)
Cellular tumor antigen p53 (Homo sapiens), sequence (P04637 whole entry, looked up): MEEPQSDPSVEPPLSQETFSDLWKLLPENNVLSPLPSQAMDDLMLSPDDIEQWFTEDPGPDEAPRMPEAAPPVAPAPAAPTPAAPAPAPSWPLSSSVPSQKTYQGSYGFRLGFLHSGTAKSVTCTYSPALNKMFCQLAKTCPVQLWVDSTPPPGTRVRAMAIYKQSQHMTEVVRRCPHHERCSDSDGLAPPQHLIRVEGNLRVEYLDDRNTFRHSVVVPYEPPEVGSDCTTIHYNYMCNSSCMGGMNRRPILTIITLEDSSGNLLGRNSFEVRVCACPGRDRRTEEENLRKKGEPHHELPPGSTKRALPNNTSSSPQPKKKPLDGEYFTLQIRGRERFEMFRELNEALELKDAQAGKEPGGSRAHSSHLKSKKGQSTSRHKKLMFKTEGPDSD
Outline: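 DMSO-normalized, positive-direction endpoint derived from the 460 nm/530 nm FRET ratio in HCT116 p53 beta-lactamase reporter cells exposed 16 h at 37C and loaded with CCF4-AM for 2 h.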

[2] = TOX21_p53_BLA_p3_viability: Viability Assessment in the Tox21 HCT-116 p53 Agonism Beta-lactamase Assay, Phase 3 (AID 2283593);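 also: cells exposed to compound for 16 h before reading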
Outline: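 HCT-116 cells (4000/well) rested 5 h at 37C, then got DMSO compounds by pin tool (217-fold dilution) for 16 h at 37C, 5% CO2. After the bla read, CellTiter-Glo was added and luminescence read at 30 min, room temperature.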

[3] = target: Cellular tumor antigen p53 (Homo sapiens) (UniProt P04637); experiment: TOX21_p53_BLA_p3_ratio: Tox21 HCT-116 p53 Agonism Beta-lactamase Assay, Ratio, Phase 3 (AID 2283596)
Outline: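 Cells were seeded at 4000/well, rested 5 h at 37C, then dosed with DMSO compound solutions (217-fold dilution) for 16 h. CCF4-AM substrate was loaded for 2 h at room temperature, and the 460/530 nm emission ratio was fitted for gain of signal versus DMSO.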

[4] = TOX21_p53_BLA_p4_viability: Viability Assessment in the Tox21 HCT-116 p53 Agonism Beta-lactamase Assay, Phase 4 (AID 2283597);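 also: hits lower the luminescence signal meaning cytotoxicity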
Outline: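 In this multiplexed secondary endpoint, HCT116 cells (4000 per well, compound at 5 h, 16 h treatment) received CellTiter-Glo after the beta-lactamase read. Luminescence after 30 min RT reflects ATP, and falling signal marks cytotoxicity.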

[5] = target: Cellular tumor antigen p53 (Homo sapiens) (UniProt P04637); experiment: TOX21_p53_BLA_p5_ratio: Tox21 HCT-116 p53 Agonism Beta-lactamase Assay, Ratio, Phase 5 (AID 2283599)
Outline: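 HCT-116 cells carrying a p53-inducible beta-lactamase reporter were seeded at 4000 cells/well and dosed after 5 h with compound in DMSO (217-fold dilution). After 16 h at 37C, CCF4-AM substrate was added for 2 h, and the 460/530 nm emission ratio was scored as gain-of-signal versus DMSO.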

[6] = TOX21_p53_BLA_p5_viability: Viability Assessment in the Tox21 HCT-116 p53 Agonism Beta-lactamase Assay, Phase 5 (AID 2283600)
Outline: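 Here cell health was gauged by ATP levels in wells holding 4000 cells, each treated 16 h with DMSO-delivered compounds at 217-fold dilution; reduced luminescence marked toxicity.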

[7] = target: Cellular tumor antigen p53 (Homo sapiens) (UniProt P04637); experiment: TOX21_p53_BLA_p4_ratio: Tox21 HCT-116 p53 Agonism Beta-lactamase Assay, Ratio, Phase 4 (AID 2283601)
Outline: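 HCT116 cells carrying an inducible beta-lactamase reporter were plated at 4000 cells/well, rested 5 h, then exposed to compounds in DMSO (217-fold dilution) for 16 h at 37C. CCF4-AM substrate was loaded 2 h at room temperature; 460/530 nm emission ratio scored gain-of-signal versus DMSO.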

SMILES	outcome [1]	outcome [2]	outcome [3]	outcome [4]	outcome [5]	outcome [6]	outcome [7]	AC50 [1]	AC50 [5]	AC50 [7]	AC50 [3]
CS(=O)(=O)Nc1ccc([N+](=O)[O-])cc1Oc1ccccc1	inactive	inactive	inactive	inactive	inactive	inactive	inactive	–	–	–	–
CCCCCCCCCCCl	inactive	inactive	inactive	inactive	inactive	inactive	inactive	–	–	–	–
C[N+](C)(CCOc1ccccc1)Cc1cccs1	inactive	inactive	inactive	inactive	inactive	inactive	inactive	–	–	–	–
CCCCCCCCCCCCCCCC(=O)O[C@@H]1[C@@H](O)[C@@H](O)[C@@H]([C@H](NC(=O)[C@@H]2C[C@@H](CCC)CN2C)[C@H](C)Cl)O[C@@H]1SC	inactive	inactive	inactive	inactive	inactive	inactive	inactive	–	–	–	–
COC(=O)[C@@H]1[C@H]2C[C@H]3c4[nH]c5ccccc5c4CCN3C[C@@H]2CC[C@@H]1O	inactive	inactive	inactive	inactive	inactive	inactive	inactive	–	–	–	–
Cc1ccc2c(c1[N+](=O)[O-])C(=O)c1ccccc1C2=O	–	inactive	inactive	inactive	–	inactive	–	22.5 µM (active)	20.3 µM (active)	25.7 µM (active)	–
O=C(O)O	inactive	inactive	inactive	inactive	inactive	inactive	inactive	–	–	–	–
Cc1ccc(O)c2ncccc12	inactive	inactive	inactive	inactive	inactive	inactive	inactive	–	–	–	–
Cc1c(C)c2c(c(C)c1O)CC[C@@](C)(CCC[C@H](C)CCC[C@H](C)CCCC(C)C)O2	inactive	inactive	inactive	inactive	inactive	inactive	inactive	–	–	–	–
CC1(S(=O)(=O)O)CC(=O)c2ccccc2C1=O (centres undefined)	–	inactive	–	inactive	–	inactive	inactive	34.5 µM (active)	36.7 µM (active)	–	43.4 µM (active)
C#CCOc1ccc2c(C)cc(=O)oc2c1	inactive	inactive	inactive	inactive	inactive	inactive	inactive	–	–	–	–
CC(C)(C)NCC(O)c1ccc(O)c(CO)c1 (centres undefined)	inactive	inactive	inactive	inactive	inactive	inactive	inactive	–	–	–	–
